According to PubChem BioAssay (Tox21):
Records with an inconclusive call do not appear. A call without a number means that no potency is given here. Unmarked numbers belong to inactive results. Activity calls are given as the source filed them. Calls follow the shape of the dose curve; as a rule, active = well fitted cell-killing curve with a large enough effect in the repeat runs; inconclusive = weak or mixed curves, or effect the other way; inactive = flat fitted curve, though single readings scatter.

Assay: qHTS assay to identify small molecule antagonists of the androgen receptor (AR) signaling pathway using the MDA cell line - cell viability counter screen (AID 743041; also: nearly all actives have a fitted effect of over 45% in size)
Conditions: MDA-kb2 viability, CellTiter-Fluor, 16 h, cells co-treated with R1881 androgen agonist; series mostly up to 70.3 µM; viability change, negative = cytotoxic: at the top concentration
Text: National Center for Advancing Translational Sciences [NCATS]
NIH Chemical Genomics Center [NCGC]
U.S. Environmental Protection Agency [EPA]
National Institutes of Environmental Health Sciences [NIEHS]
National Toxicology Program [NTP]
U.S. Food and Drug Administration [FDA]
Androgen receptor (AR), a nuclear hormone receptor, plays a critical role in AR-dependent prostate cancer and other androgen related diseases. Endocrine disrupting chemicals (EDCs) and their interactions with steroid hormone receptors like AR may cause disruption of normal endocrine function as well as interfere with metabolic homeostasis, reproduction, developmental and behavioral functions. To identify the compounds that inhibit AR signaling, MDA-kb2 AR-luc cell line (from ATCC, deposited by Wilson et al.) was used to screen the Tox21 10K compound library. MDA-kb2 AR-luc cell line is human breast carcinoma cell line that was stably transfected with a luciferase reporter gene under control of the MMTV promoter containing response elements for both androgen receptor (AR) and glucocorticoid receptor (GR). The cytotoxicity of the Tox21 compound library against the MDA-kb2 AR-luc cell line was tested in parallel by measuring the cell viability using CellTiter-Fluor assay (Promega, Madison, WI) in the same wells.
Tox21 Assay Protocol Summary:
MDA-kb2 AR-luc cells were dispensed at 3,000 cells/4 uL/well of culture medium into white wall/solid-bottom 1536-well plates using a Multidrop Combi (ThermoFisher Scientific, Waltham, MA) dispenser. After the assay plates were incubated at a 37C and 0% CO2 for 5 hr, 23 nL of compounds dissolved in DMSO, positive controls or DMSO only was transferred to the assay plate by a Pintool station (Kalypsys, San Diego, CA), followed by addition of 1 uL of agonist (R1881) in culture medium using a Bioraptr Flying Reagent Dispenser (FRD) workstation (Beckman Coulter, Indianapolis, IN, USA). The plates were incubated at a 37C and 0% CO2 for 16 h. After 15.5 h incubation, 1uL of CellTiter-Fluor reagent (Promega) was added using a Bioraptr FRD to each plate for measuring cytotoxicity. The fluorescence intensity was quantified on a ViewLux plate reader (PerkinElmer, Shelton, CT) following 30 min incubation at 37C and 0% CO2.
Potency is read from the fitted curve at half-maximal effect.

Structure (SMILES)	Potency	viability change, negative = cytotoxic [%]
O=[N+]([O-])C(CO)(CO)CO	inactive	–
NC(=O)/N=N/C(N)=O	inactive	–
CC(C)Cc1ccccc1	inactive	–
Nc1c(S(=O)(=O)O)cc(Br)c2c1C(=O)c1ccccc1C2=O	30.6 µM (active)	–
CCCCCC/C=C/CCCCCCCC(=O)O	inactive	–
CCCCC/C=C\C/C=C\CCCCCCCC(=O)OC	inactive	–
Cc1cc(O)c2c(c1)C(=O)c1cc(O)cc(O)c1C2=O	inactive	–
CC(=O)Nc1ccc(C(=O)O)cc1	inactive	–
NCCNCCNCCNCCN	inactive	–
CN(C)c1cccc(O)c1	inactive	–
O=C(O)c1cc(-c2ccccc2)nc2ccccc12	–	-3.78
O=C(c1ccc(O)cc1)c1ccc(O)cc1O	inactive	–
C=C(C)C(=O)OCCCCCC	–	2.54
CCCCCCC(C)(C)S	inactive	–
OC[C@@H](O)[C@@H](O)[C@H](O)[C@@H](O)CO	inactive	–
CCCCCCCCC	inactive	–
COC(=O)c1ccc(C(=O)OC)cc1	inactive	–
CCCCCCCCCCCCOCC1CO1 (stereo not given)	inactive	–
CC1=C(CC(=O)O)c2cc(F)ccc2/C1=C\c1ccc(S(C)=O)cc1 (stereo not given)	inactive	–
Oc1ccc2ccccc2c1N=Nc1ccccc1	–	-0.31

Structure (SMILES)	Potency	viability change, negative = cytotoxic [%]
C=C1CC[C@H](O)CC1=C/C=C1\CCC[C@]2(C)[C@@H]([C@H](C)/C=C/[C@H](C)C(C)C)CC[C@@H]12	inactive	–
O=C(c1cc(O)c(O)c(O)c1)c1ccc(O)c(O)c1O	–	-7.73
O=S(=O)(O)CCS	inactive	–
NC(=O)NNc1ccccc1	inactive	–
Cn1c([N+](=O)[O-])cnc1COC(N)=O	inactive	–
CCCCNC(N)=O	inactive	–
CCCCOCCOCCOC(=O)CCCCC(=O)OCCOCCOCCCC	inactive	–
OC[C@@H](O)[C@H](O)[C@H](O)[C@@H](O)CO	inactive	–
CC(C)NCC(O)COc1cccc2ccccc12 (stereo not given)	inactive	–
CCCCCCOC(C)=O	inactive	–
O=Nc1ccc(O)cc1	–	-7.59
CN(C)c1ccc(C(=N)c2ccc(N(C)C)cc2)cc1	60.4 µM (active)	–
C=C1C2CCC(C2)C1(C)C (stereo not given)	inactive	–
C[C@@H]1O[C@@H](OC[C@H]2O[C@@H](Oc3c(-c4ccc(O)c(O)c4)oc4cc(O)cc(O)c4c3=O)[C@H](O)[C@@H](O)[C@@H]2O)[C@H](O)[C@H](O)[C@H]1O	–	-5.41
CCCCCCCCCCC=CC1CC(=O)OC1=O (stereo not given)	inactive	–
C=C(C)C(=O)OCC(CC)(COC(=O)C(=C)C)COC(=O)C(=C)C	inactive	–
CS(=O)(=O)Nc1ccc([N+](=O)[O-])cc1Oc1ccccc1	inactive	–
C/C=C(C)/C=C/C=C(C)C	inactive	–
O=C1O[C@H](CO)[C@@H](O)[C@H](O)[C@H]1O	inactive	–
c1ccc2[nH]cnc2c1	inactive	–
